From PubChem BioAssay AID493244 (The Scripps Research Institute Molecular Screening Center, 2011)
The campaign covered roughly 340,000 compounds. About 390 (0.11%) were called active. The full list was thinned out, with actives kept by preference. Unmarked numbers belong to inactive results.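 Rule for the calls: active = inhibition above the mean inhibition of all tested compounds plus 3 SD (cut at about 17% in these data); inactive = the rest.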

These compounds were tested against Troponin I, cardiac muscle (Homo sapiens) + Troponin T, cardiac muscle (Homo sapiens) + Troponin C, slow skeletal and cardiac muscles (Homo sapiens) (UniProt P19429+P45379+P63316) (assay: cardiac RTF calcium sensitivity inhibitors, primary screen, biochemical, IANBD-TnC fluorescence, EC70 calcium (AID 493244;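 note: assay run at fixed EC70 calcium of 1.6 mM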)). Conditions: IANBD-labeled cardiac RTF, Ca2+ fluorescence; at 7.15 µM; hits give high values.

Question: With `Cc1ccc(-c2nc3ccccc3c(=O)n2-c2ccc(Br)cn2)cc1` as the compound, how does the inhibition read?
Answer: -6.33%

Question: Which inhibition does the source give for `COC1=C[C@@H]2[C@@H]3Cc4ccc(OC)c(O)c4[C@]2(CCN3C)CC1=O` here?
Answer: 19.3% (active)

Question: Which inhibition does the source give for `COC(=O)C1=C(c2ccccc2)C[C@@H]2CC[C@H]1N2C(=O)N1CCCCC1` here?
Answer: 4.81%

Question: Which inhibition does the source give for `COc1ccc2c(c1O)-c1cccc3c1[C@@H](C2)N(C)CC3` here?
Answer: 4.82%

Question: Which inhibition does the source give for `COc1ccc2c(c1)[C@]13CCCCC1C(C2)N(C)CC3` (stereo not given in full) here?
Answer: -1.69%
